Holding throughout (conditions): mRNA level, 48 h; actives raise or lower the signal
Read-out in test [1]: Glutathione S-Transferase (GSTA2), GSTA2 (gene 2939)
Briefly: LTEA_HepaRG_GSTA2: Life Technologies and Expression Analysis (LTEA) Assay for Glutathione S-Transferase (GSTA2) using HepaRG (AID 2283497). An outline of the steps:
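Differentiated human HepaRG cells were exposed in duplicate for 48 h in serum-free induction medium, 8 points from 100 uM top in half-log steps, 0.5% DMSO. GSTA2 mRNA was measured by TaqMan qRT-PCR, normalized to ACTB, GAPDH and POLR2A; bidirectional fit versus DMSO.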

Read-out in test [2]: Glutamate-cysteine ligase catalytic (GCLC), GCLC (gene 2729)
Briefly: LTEA_HepaRG_GCLC: Life Technologies and Expression Analysis (LTEA) Assay for Glutamate-cysteine ligase catalytic (GCLC) using HepaRG (AID 2283498). An outline of the steps: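 Differentiated HepaRG cells exposed 48 h in serum-free induction medium, eight-point half-log series topping at 100 uM in 0.5% DMSO, duplicates. GCLC mRNA by qRT-PCR normalized to ACTB, GAPDH and POLR2A, fitted bidirectionally versus DMSO.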

Read-out in test [3]: growth arrest and DNA damage 45 (GADD45G), GADD45G (gene 10912)
Nature of the test: LTEA_HepaRG_GADD45G: Life Technologies and Expression Analysis (LTEA) Assay for growth arrest and DNA damage 45 (GADD45G) using HepaRG (AID 2283499). Summed up: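 Differentiated human HepaRG cells, 48 h post-plating, exposed 48 h in serum-free induction medium to 8 half-log concentrations (top 100 uM, 0.5% DMSO) in duplicate. GADD45G mRNA measured by Fluidigm TaqMan qRT-PCR, normalized to ACTB, GAPDH, POLR2A; bidirectional fit versus DMSO.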

Read-out in test [4]: Glutamate-cysteine ligase regulatory (GCLM), GCLM (gene 2730)
Nature of the test: LTEA_HepaRG_GCLM: Life Technologies and Expression Analysis (LTEA) Assay for Glutamate-cysteine ligase regulatory (GCLM) using HepaRG (AID 2283500). An outline of the steps: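 Differentiated HepaRG cells exposed 48 h in serum-free induction medium to eight half-log concentrations up to 100 uM (0.5% DMSO). GCLM mRNA by TaqMan qRT-PCR, normalized to ACTB, GAPDH and POLR2A; bidirectional fit versus DMSO.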

Read-out in test [5]: Glutathione S-transferase M3 (GSTM3), GSTM3 (gene 2947)
Briefly: LTEA_HepaRG_GSTM3: Life Technologies and Expression Analysis (LTEA) Assay for Glutathione S-transferase M3 (GSTM3) using HepaRG (AID 2283501). An outline of the steps:
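Differentiated human HepaRG cells were exposed in duplicate for 48 h in serum-free induction medium, 8 points from 100 uM top in half-log steps, 0.5% DMSO. GSTM3 mRNA was measured by TaqMan qRT-PCR, normalized to ACTB, GAPDH and POLR2A; bidirectional fit versus DMSO.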

Read-out in test [6]: Heat shock 70 kDa protein 1 (HSPA1A), gene 3303
Briefly: LTEA_HepaRG_HSPA1A: Life Technologies and Expression Analysis (LTEA) Assay for Heat shock 70 kDa protein 1 (HSPA1A) using HepaRG (AID 2283502). Summed up: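 Human HepaRG cells in serum-free induction medium were exposed in duplicate for 48 h to 8 half-log concentrations, highest 100 uM, in 0.5% DMSO. HSPA1A mRNA read by TaqMan qRT-PCR, normalized to ACTB, GAPDH, POLR2A, fitted bidirectionally against DMSO.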

Read-out in test [7]: Hypoxia-inducible factor 1-alpha (Homo sapiens) (UniProt Q16665)
Briefly: LTEA_HepaRG_HIF1A: Life Technologies and Expression Analysis (LTEA) Assay for Hypoxia-inducible factor 1 (HIF1A) Trancription factor using HepaRG (AID 2283503). An outline of the steps: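 Differentiated HepaRG cells in serum-free induction medium exposed 48 h, in duplicate, to 8-point half-log series from 100 uM in 0.5% DMSO. HIF1A mRNA measured by TaqMan qRT-PCR, normalized to ACTB/GAPDH/POLR2A, fitted bidirectionally versus DMSO.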

Read-out in test [8]: 3-Hydroxy-3-Methylglutaryl-CoA Synthase 2 (HMGCS2), HMGCS2 (gene 3158)
Briefly: LTEA_HepaRG_HMGCS2: Life Technologies and Expression Analysis (LTEA) Assay for 3-Hydroxy-3-Methylglutaryl-CoA Synthase 2 (HMGCS2) using HepaRG (AID 2283504). An outline of the steps:
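Human HepaRG cells in serum-free induction medium were exposed in duplicate for 48 h to 8-point half-log series from 100 uM top in 0.5% DMSO. HMGCS2 mRNA measured by TaqMan qRT-PCR, normalised to ACTB, GAPDH, POLR2A; bidirectional fit versus DMSO.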

Read-out in test [9]: HGF (gene 3082)
Nature of the test: LTEA_HepaRG_HGF: Life Technologies and Expression Analysis (LTEA) Assay for Hepatocyte Growth Facto (HGF) using HepaRG (AID 2283505). Summed up: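 Differentiated HepaRG cells in serum-free induction medium exposed 48 h in duplicate, 8 half-log concentrations from 100 uM in 0.5% DMSO. HGF mRNA by qRT-PCR, normalised to ACTB, GAPDH, POLR2A; bidirectional fitting.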

Read-out in test [10]: Insulin Like Growth Factor 1 (IGF1), IGF1 (gene 3479)
Nature of the test: LTEA_HepaRG_IGF1: Life Technologies and Expression Analysis (LTEA) Assay for Insulin Like Growth Factor 1 (IGF1) using HepaRG (AID 2283506). An outline of the steps: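 Differentiated HepaRG cells in serum-free induction medium, exposed 48 h in duplicate to 8 half-log concentrations up to 100 uM in 0.5% DMSO. IGF1 mRNA by Fluidigm qRT-PCR, normalised to ACTB, GAPDH and POLR2A.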

Read-out in test [11]: Insulin-like growth factor-binding protein 1 (IGFBP1), IGFBP1 (gene 3484)
Briefly: LTEA_HepaRG_IGFBP1: Life Technologies and Expression Analysis (LTEA) Assay for Insulin-like growth factor-binding protein 1 (IGFBP1) using HepaRG (AID 2283508). An outline of the steps:
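HepaRG cells, plated 48 h then switched to serum-free induction medium, exposed in duplicate for 48 h to 8-point half-log series from 100 uM in 0.5% DMSO. mRNA measured by qRT-PCR, normalized to ACTB/GAPDH/POLR2A; bidirectional fit versus DMSO.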

Read-out in test [12]: Interleukin 6 (IL6), IL6 (gene 3569)
Briefly: LTEA_HepaRG_IL6: Life Technologies and Expression Analysis (LTEA) Assay for Interleukin 6 (IL6) using HepaRG (AID 2283509). Summed up:
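HepaRG cells exposed in duplicate for 48 h to eight half-log concentrations, top 100 uM, in 0.5% DMSO serum-free induction medium. mRNA measured by qRT-PCR, normalized to ACTB, GAPDH and POLR2A. Bidirectional fit versus DMSO.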

Read-out in test [13]: Interleukin 6 Receptor (IL6R), IL6R (gene 3570)
Nature of the test: LTEA_HepaRG_IL6R: Life Technologies and Expression Analysis (LTEA) Assay for Interleukin 6 Receptor (IL6R) using HepaRG (AID 2283510). Summed up:
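Differentiated HepaRG cells, plated 48 h, then exposed in duplicate for 48 h in serum-free induction medium to 8 half-log concentrations (top 100 uM, 0.5% DMSO). IL6R mRNA measured by TaqMan qRT-PCR, normalized to ACTB/GAPDH/POLR2A; bidirectional fit vs DMSO.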

Read-out in test [14]: Potassium channel subfamily K member 1 (KCNK1), KCNK1 (gene 3775)
Nature of the test: LTEA_HepaRG_KCNK1: Life Technologies and Expression Analysis (LTEA) Assay for Potassium channel subfamily K member 1 (KCNK1) using HepaRG (AID 2283511). An outline of the steps:
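Differentiated HepaRG cells, 48 h exposure in serum-free induction medium with 0.5% DMSO; 8 concentrations, half-log from 100 uM, duplicate. KCNK1 mRNA by qRT-PCR, normalized to ACTB, GAPDH, POLR2A; bidirectional fit vs DMSO.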

Read-out in test [15]: Keratin 19 (KRT19), KRT19 (gene 3880)
Nature of the test: LTEA_HepaRG_KRT19: Life Technologies and Expression Analysis (LTEA) Assay for Keratin 19 (KRT19) using HepaRG (AID 2283512). An outline of the steps:
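Differentiated HepaRG cells in serum-free induction medium, exposed 48 h in duplicate to 8 half-log concentrations up to 100 uM in 0.5% DMSO. KRT19 mRNA by qRT-PCR, normalized to ACTB, GAPDH, POLR2A; bidirectional fit vs DMSO.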

Read-out in test [16]: JUN Transcription Factor, JUN (gene 3725)
Briefly: LTEA_HepaRG_JUN: Life Technologies and Expression Analysis (LTEA) Assay for JUN Transcription Factor using HepaRG (AID 2283513). Summed up:
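HepaRG cells, 48 h post-plating, exposed 48 h in serum-free induction medium to 8-point half-log series (top 100 uM, 0.5% DMSO), duplicate; mRNA by qRT-PCR (TaqMan, Fluidigm), normalized to ACTB/GAPDH/POLR2A; bidirectional fit vs DMSO.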

Read-out in test [17]: Lipase C (LIPC), LIPC (gene 3990)
Briefly: LTEA_HepaRG_LIPC: Life Technologies and Expression Analysis (LTEA) Assay for Lipase C (LIPC) using HepaRG (AID 2283514). Summed up:
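HepaRG cells, 48 h after plating, treated in duplicate for 48 h in serum-free induction medium over 8 half-log concentrations from 100 uM, 0.5% DMSO. LIPC mRNA by TaqMan qRT-PCR normalized to ACTB/GAPDH/POLR2A; bidirectional fit versus DMSO.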

Read-out in test [18]: Lipoprotein lipase (LPL), LPL (gene 4023)
Nature of the test: LTEA_HepaRG_LPL: Life Technologies and Expression Analysis (LTEA) Assay for Lipoprotein lipase (LPL) using HepaRG (AID 2283515). Summed up: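 Differentiated HepaRG cells, plated 48 h, then exposed 48 h in serum-free induction medium to 8 concentrations (top 100 uM, half-log steps) in 0.5% DMSO, duplicate. LPL mRNA measured by qRT-PCR, normalized to ACTB, GAPDH and POLR2A.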

Read-out in test [19]: Intercellular Adhesion Molecule 1 (ICAM1), ICAM1 (gene 3383)
Nature of the test: LTEA_HepaRG_ICAM1: Life Technologies and Expression Analysis (LTEA) Assay for Intercellular Adhesion Molecule 1 (ICAM1) using HepaRG (AID 2283507). Summed up: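 Differentiated human HepaRG cells in serum-free induction medium exposed 48 h in duplicate to 8 half-log concentrations (top 100 uM, 0.5% DMSO). ICAM1 mRNA quantified by TaqMan qRT-PCR, normalized to ACTB, GAPDH and POLR2A; bidirectional fitting versus DMSO.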

Read-out in test [20]: MicroRNA 122 (MIR122), gene 406906
Briefly: LTEA_HepaRG_MIR122: Life Technologies and Expression Analysis (LTEA) Assay for MicroRNA 122 (MIR122) using HepaRG (AID 2283516). Also: the transcript read is the microRNA miR-122. An outline of the steps: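 Differentiated human HepaRG cells in serum-free induction medium exposed 48 h to 8 half-log concentrations from 100 uM in 0.5% DMSO, duplicate. MIR122 quantified by Fluidigm TaqMan qRT-PCR, normalised to ACTB, GAPDH, POLR2A; fold change fitted bidirectionally versus DMSO.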

Molecules are shown by their SMILES. The source made the active and inactive calls. The calls were made as follows: active = hit-call score of the fitted dose curve at least 0.9, where 1 is the maximum; inactive = score below 0.9.

Hypoxia-inducible factor 1-alpha (Homo sapiens), sequence (Q16665 whole entry, looked up): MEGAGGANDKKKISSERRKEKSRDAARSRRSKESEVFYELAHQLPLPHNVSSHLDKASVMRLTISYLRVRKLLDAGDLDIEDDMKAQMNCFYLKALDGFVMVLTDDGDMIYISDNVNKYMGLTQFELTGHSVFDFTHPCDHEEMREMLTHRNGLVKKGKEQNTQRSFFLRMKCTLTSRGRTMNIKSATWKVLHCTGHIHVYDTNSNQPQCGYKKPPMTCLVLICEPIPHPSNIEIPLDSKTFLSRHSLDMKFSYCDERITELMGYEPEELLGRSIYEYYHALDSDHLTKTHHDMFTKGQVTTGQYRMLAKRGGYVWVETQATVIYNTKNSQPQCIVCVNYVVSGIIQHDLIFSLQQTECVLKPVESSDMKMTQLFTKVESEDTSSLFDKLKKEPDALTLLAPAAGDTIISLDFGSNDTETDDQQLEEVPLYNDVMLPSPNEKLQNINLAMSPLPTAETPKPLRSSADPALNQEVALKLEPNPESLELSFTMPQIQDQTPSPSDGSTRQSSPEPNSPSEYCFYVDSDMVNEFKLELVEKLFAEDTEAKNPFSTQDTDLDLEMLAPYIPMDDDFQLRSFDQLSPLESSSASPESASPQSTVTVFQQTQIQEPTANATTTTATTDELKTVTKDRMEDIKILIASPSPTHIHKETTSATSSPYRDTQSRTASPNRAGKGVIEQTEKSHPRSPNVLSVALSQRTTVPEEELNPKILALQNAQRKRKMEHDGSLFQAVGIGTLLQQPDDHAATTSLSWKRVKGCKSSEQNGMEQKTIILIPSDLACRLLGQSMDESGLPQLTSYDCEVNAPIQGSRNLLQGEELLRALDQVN

In the case of `Cc1c(C(=O)O)c(O)cc2c1C(=O)c1c(O)c([C@@H]3O[C@H](CO)[C@@H](O)[C@H](O)[C@H]3O)c(O)c(O)c1C2=O`, the compound was called inactive in test [1], in [2], in test [3], in test [4], in test [5] and in test [6]. Also, the compound was classed as inactive in test [7], in test [8], in test [9], in [10], in test [11] and in [12]. The compound was classed as inactive in test [13], in [14], in [15], in test [16], in [17] and in [18].

In the case of `CCCCCCCCCCC`, the compound was classed as inactive in test [1], in test [2], in test [3], in test [4], in test [5] and in test [6]. Also, the compound was called inactive in [7], in test [8], in [9], in test [10], in [19] and in [11]. Also, the call in [12], in test [13], in [14], in test [15], in [16] and in test [17] was inactive. For the same compound, the outcome in test [18] and in test [20] was inactive.

On to `Cc1ccc(C)c(C)c1`, for which the compound was called inactive in test [1], in test [2], in test [3], in [4], in test [5] and in test [6]. Also, the compound was classed as inactive in test [7], in test [8], in test [9], in [10], in [11] and in test [12]. For the same compound, the compound was classed as inactive in test [13], in [14], in test [15], in [16], in [17] and in [18].

For the compound `CCOC(=O)CCC(=O)OCC`, the compound was called inactive in test [1], in test [2], in test [3], in test [4], in test [7] and in test [8]. Further, the call in [9], in [10], in test [19], in test [11], in test [12] and in [13] was inactive. Besides, the compound was called inactive in test [14], in test [15], in test [16] and in test [17]. The AC50 was 83.4 µM (active) in test [5], 88.6 µM (active) in [6] and 85 µM (active) in test [18].

As usually defined, the AC50 is the concentration giving half of the maximal activity seen.

The values are drawn from PubChem BioAssay (EPA / NIEHS).
